Here are results for nine compounds from PubChem BioAssay (Tox21).

Unmarked numbers belong to inactive results. Records with an inconclusive call do not appear. Calls of active or inactive are those of the source. Unless noted, the call rests on the fitted dose curve.

Assay [1] in a line: Nuclear factor erythroid 2-related factor 2/antioxidant responsive element (Nrf2/ARE) small molecule agonists: qHTS cell viability counter screen in human keratinocytes (AID 1919968; active means well fitted curve in the direction sought with a large enough effect in the repeat runs; an effect the other way counts as inactive or inconclusive; further: nearly all actives have a fitted effect of over 55% in size; further: potency means the concentration at half of the fitted maximal effect). The gist of the method: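 After a 5 h attachment period, ARE-reporter keratinocytes were dosed with compounds in DMSO and then cultured 23 h at 37 C. Cell viability came from CellTiter-Fluor signal read after a further 1 h.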

For assay [2], the target named is Gonadotropin-releasing hormone receptor (Homo sapiens) (UniProt P30968). Kind of assay: Human gonadotropin-releasing hormone receptor (GnRHR) small molecule agonists, calcium flux assay in GnRHR-HEK293 cells (AID 1920063). Further: nearly all actives have a fitted effect of over 35% in size. The method, boiled down:
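We seeded human GnRHR-expressing HEK293 cells for 18 hours, loaded them with calcium dye for an hour at 37 C, added test compounds, and recorded fluorescence intensity kinetically for three minutes.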

The target of assay [3] is KiSS-1 receptor (Homo sapiens) (UniProt Q969F8). Kind of assay: Human kisspeptin (KISS1R) small molecule agonists, calcium flux assay in KISS1R-HEK293 cells (AID 1920064; active means well fitted curve in the direction sought with a large enough effect in the repeat runs; an effect the other way counts as inactive or inconclusive). The gist of the method: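 Kinetic calcium assay, 1 s sampling over 3 min at Ex/Em 480/540, in HEK293 cells engineered with human KISS1R; compounds delivered in DMSO after 1 h dye loading.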
Sequence of KiSS-1 receptor (Homo sapiens) (Q969F8 whole entry, looked up): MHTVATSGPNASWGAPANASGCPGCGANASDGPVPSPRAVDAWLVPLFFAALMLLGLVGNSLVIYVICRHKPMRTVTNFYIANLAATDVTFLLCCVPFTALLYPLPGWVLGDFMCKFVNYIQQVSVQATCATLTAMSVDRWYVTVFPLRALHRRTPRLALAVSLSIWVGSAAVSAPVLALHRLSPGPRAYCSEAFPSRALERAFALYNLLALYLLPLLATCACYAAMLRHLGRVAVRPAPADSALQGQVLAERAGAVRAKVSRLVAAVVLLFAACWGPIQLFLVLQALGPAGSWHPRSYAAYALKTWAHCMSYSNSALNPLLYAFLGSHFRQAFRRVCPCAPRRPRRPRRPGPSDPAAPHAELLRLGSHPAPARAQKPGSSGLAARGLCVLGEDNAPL
Assay [4] is described as follows: G protein-coupled receptor (GPCR) small molecule agonists, calcium flux assay: HEK293 wild type cell line counter screen (AID 1920065). The method, boiled down: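 Calcium-sensitive dye, loaded 1 h at 37 C into cells cultured 18 h, reports compound-evoked calcium release as fluorescence (Ex/Em 480/540), measured over 3 min. Agonist mode; 15-point titrations, triplicate.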

A short description of assay [5]: p53 small molecule agonists, cell-based qHTS assay with human liver microsomes (AID 1963577). The method, boiled down: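 p53RE-bla cells, 4,000/well, compound added after 5 h, with human liver microsomes 0.5 mg/mL and NADPH 0.5 mg/mL final; 16 h at 37 C, then LiveBLAzer 2 h RT, fluorescence.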
Assay [6] in a line: p53 small molecule agonists, cell-based qHTS assay with human liver microsomes: qHTS cell viability counter screen (AID 1963579). Further: nearly all actives have a fitted effect of over 45% in size. The gist of the method: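 p53RE-bla cells, 4,000/well, dosed 5 hours after plating, with human liver microsomes (0.5 mg/mL final) plus NADPH (0.5 mg/mL final), 16 hours at 37 C. Viability read as CellTiter-Glo luminescence after 30 min at room temperature.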

Assay [7] in a line: p53 small molecule agonists, cell-based qHTS assay with rat liver microsomes: qHTS cell viability counter screen (AID 1963580). Further: nearly all actives have a fitted effect of over 45% in size. The method, boiled down:
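Viability is assessed in parallel with the p53 reporter read: HCT-116 p53RE-bla cells receive compounds plus rat microsomes and NADPH (0.5 mg/mL final apiece), incubate 16 h at 37 C, and then CellTiter-Glo luminescence is recorded.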

A short description of assay [8]: p53 small molecule agonists, cell-based qHTS assay: qHTS cell viability counter screen (AID 1963581). Further: nearly all actives have a fitted effect of over 45% in size. The gist of the method: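 Following 5 h attachment, HCT-116 p53RE-bla cells took up compound for 16 h at 37 C; the reporter was read with B/G FRET substrate (2 h RT), and viability then via CellTiter-Glo ATP luminescence.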
Assay [9] is described as follows: p53 small molecule agonists, cell-based qHTS assay (AID 1963582; active means well fitted activation curve with a large enough effect in the signal ratio in the repeat runs, not every such curve was filed as active; the % refers to the signal ratio). The method, boiled down:
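In this cell-based concentration-response screen, a p53 response element drives beta-lactamase; cells received DMSO-borne compounds after 5 h culture and were incubated a further 16 h before FRET substrate development.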

Assay [10] deals with 5-hydroxytryptamine receptor 2A (Homo sapiens) (UniProt P28223). The experiment in a line: 5-hydroxytryptamine receptor 2A (HTR2A) small molecule antagonists, cell-based qHTS assay (AID 1963586). Further: nearly all actives have a fitted effect of over 45% in size. The gist of the method: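 Antagonist-mode intracellular calcium assay: DOI (4 nM) added after 5 min compound pre-incubation at room temperature to dye-loaded HTR2A-CHO cells. Fluorescence followed for 3 min, sampled every second.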
Sequence of 5-hydroxytryptamine receptor 2A (Homo sapiens) (P28223 whole entry, looked up): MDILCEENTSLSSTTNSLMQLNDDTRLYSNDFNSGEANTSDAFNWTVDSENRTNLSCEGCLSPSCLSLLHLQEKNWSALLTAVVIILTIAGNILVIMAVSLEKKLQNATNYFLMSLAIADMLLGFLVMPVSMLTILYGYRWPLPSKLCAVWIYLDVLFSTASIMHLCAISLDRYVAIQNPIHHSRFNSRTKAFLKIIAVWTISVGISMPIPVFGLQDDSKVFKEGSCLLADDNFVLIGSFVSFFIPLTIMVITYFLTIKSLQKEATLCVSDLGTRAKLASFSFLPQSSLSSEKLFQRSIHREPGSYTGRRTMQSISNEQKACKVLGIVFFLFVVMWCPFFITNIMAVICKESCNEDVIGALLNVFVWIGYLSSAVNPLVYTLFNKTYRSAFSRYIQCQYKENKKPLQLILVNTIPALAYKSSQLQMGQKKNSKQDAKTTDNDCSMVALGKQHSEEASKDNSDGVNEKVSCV

For assay [11] the target is unchanged. Kind of assay: 5-hydroxytryptamine receptor 2A (HTR2A) small molecule agonists, cell-based qHTS assay (AID 1963587). Further: nearly all actives have a fitted effect of over 30% in size. The gist of the method: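 CHO cells stably expressing human HTR2A, plated 18 h, loaded with calcium dye 1 h at 37 C. Agonist mode: compounds added and intracellular calcium fluorescence recorded kinetically for 2 min at 1 sec intervals.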
For assay [12], the target named is Muscarinic acetylcholine receptor M1 (Homo sapiens) (UniProt P11229). Kind of assay: Cholinergic receptor muscarinic 1 (CHRM1) small molecule antagonists, cell-based qHTS assay (AID 1963588). Further: nearly all actives have a fitted effect of over 40% in size. The method, boiled down:
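CHRM1-CHO calcium-flux assay, antagonist mode. Cells were seeded 18 h, dye-loaded 1 h at 37 C and given compound for 5 min at RT, then acetylcholine was added at 50nM. FDSS fluorescence was read 3 min; 15 concentrations, three runs.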

For assay [13] the target is unchanged. The experiment in a line: Cholinergic receptor muscarinic 1 (CHRM1) small molecule agonists, cell-based qHTS assay (AID 1963589). Further: nearly all actives have a fitted effect of over 35% in size. The method, boiled down: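 Measures agonist-induced intracellular calcium rise. Stable human CHRM1 CHO line, 1 h dye load at 37 C, compounds from DMSO, kinetic fluorescence read.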
Assay [14] can be described thus: cAMP Responsive Elements (CRE) small molecule agonists, cell-based qHTS assay (AID 1963590). The method, boiled down: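 A CRE-responsive beta-lactamase reporter in HEK 293T cells was used. Treatment ran 3 h at 37 C; detection used LiveBLAzer B/G FRET substrate for 2 h at room temperature.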
The target of assay [15] is Beta-2 adrenergic receptor (Homo sapiens) (UniProt P07550). Kind of assay: Adrenergic beta2 receptor (ADRB2) small molecule antagonists, cell-based qHTS assay (AID 1963592). Further: series mostly up to about 92 µM; nearly all actives have a fitted effect of over 50% in size. The gist of the method: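 Cells (CHO, stable ADRB2 overexpression) incubated 18-20hr at 37C; compounds added from DMSO; agonist mix (1nM isoproterenol, 100uM IBMX, 25uM Ro-20-1724) added; 0.5hr RT; d2-cAMP and anti-cAMP-cryptate added; 1hr RT; 665/615 nm read.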
Sequence of Beta-2 adrenergic receptor (Homo sapiens) (P07550 whole entry, looked up): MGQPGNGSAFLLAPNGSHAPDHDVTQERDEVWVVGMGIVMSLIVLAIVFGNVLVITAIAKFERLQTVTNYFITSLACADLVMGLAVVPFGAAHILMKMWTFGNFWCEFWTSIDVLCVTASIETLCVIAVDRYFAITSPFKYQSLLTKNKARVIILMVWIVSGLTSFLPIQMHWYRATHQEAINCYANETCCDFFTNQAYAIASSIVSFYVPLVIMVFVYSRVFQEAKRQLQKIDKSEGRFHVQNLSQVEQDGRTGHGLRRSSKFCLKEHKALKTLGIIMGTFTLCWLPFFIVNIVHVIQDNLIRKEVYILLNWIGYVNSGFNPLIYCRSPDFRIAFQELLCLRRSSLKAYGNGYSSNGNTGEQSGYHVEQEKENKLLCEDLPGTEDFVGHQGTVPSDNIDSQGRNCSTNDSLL

For assay [16], the target named is D(2) dopamine receptor (Homo sapiens) (UniProt P14416). Kind of assay: Dopamine D2 receptor (DRD2) small molecule antagonists, cell-based qHTS assay (AID 1963595; active means well fitted inhibition curve with a large enough effect in the signal ratio in the repeat runs, with a control signal flat; the % refers to the signal ratio). The gist of the method:
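Antagonism was scored as restored cAMP in HEK293-DRD2 cells. These cells were stimulated with 200 nM NKH477 and 12 nM quinpirole for 30 min at room temperature, in the presence of 0.1 mM Ro20-1724.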

The nature of assay [17]: p53 small molecule agonists, cell-based qHTS assay with rat liver microsomes (AID 1963578). The gist of the method:
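p53RE-bla cells, 4,000/well, pre-incubated 5 h, then given compounds plus rat liver microsomes (0.5 mg/mL final) and NADPH (0.5 mg/mL final). Incubation 16 h at 37 C; beta-lactamase reporter read by LiveBLAzer fluorescence after 2 h at room temperature.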

The nature of assay [18]: cAMP Responsive Elements (CRE) small molecule antagonists, cell-based qHTS assay (AID 1963591; active means well fitted inhibition curve with a large enough effect in the signal ratio in the repeat runs, not every such curve was filed as active; the % refers to the signal ratio). The gist of the method:
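HEK293T cells carrying a CRE-driven beta-lactamase reporter receive compound and NKH477 (0.25 uM final) for 3 h. Fluorescence from LiveBLAzer B/G FRET substrate is read after 2 h at room temperature.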

For assay [19], the target named is D(2) dopamine receptor (Homo sapiens) (UniProt P14416). Kind of assay: Dopamine D2 receptor (DRD2) small molecule agonists, cell-based qHTS assay (AID 1963594). Further: nearly all actives have a fitted effect of over 35% in size. The method, boiled down:
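HEK293 cells stably expressing human DRD2, pre-treated with PDE inhibitor Ro20-1724 (0.1 mM final) and compound 10 min at room temperature, then stimulated with NKH477 (200nM […]) for 30 min. cAMP read by HTRF (665/620 nm).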
On the % scale 0 is the no-effect control and ±100 the full control effect.

Sequence of Muscarinic acetylcholine receptor M1 (Homo sapiens) (P11229 whole entry, looked up): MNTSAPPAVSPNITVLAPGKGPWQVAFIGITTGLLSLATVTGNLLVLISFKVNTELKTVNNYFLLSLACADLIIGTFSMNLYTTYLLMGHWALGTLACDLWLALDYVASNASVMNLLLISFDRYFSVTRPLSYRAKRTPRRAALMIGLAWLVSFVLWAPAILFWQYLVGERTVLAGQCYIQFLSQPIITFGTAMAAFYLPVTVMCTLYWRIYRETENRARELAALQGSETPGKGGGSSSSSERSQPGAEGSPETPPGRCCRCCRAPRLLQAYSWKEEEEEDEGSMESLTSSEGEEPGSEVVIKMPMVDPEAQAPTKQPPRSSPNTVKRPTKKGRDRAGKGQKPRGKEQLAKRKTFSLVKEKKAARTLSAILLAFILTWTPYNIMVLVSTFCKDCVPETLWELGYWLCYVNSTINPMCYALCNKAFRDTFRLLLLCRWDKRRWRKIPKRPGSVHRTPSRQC
Sequence of Gonadotropin-releasing hormone receptor (Homo sapiens) (P30968 whole entry, looked up): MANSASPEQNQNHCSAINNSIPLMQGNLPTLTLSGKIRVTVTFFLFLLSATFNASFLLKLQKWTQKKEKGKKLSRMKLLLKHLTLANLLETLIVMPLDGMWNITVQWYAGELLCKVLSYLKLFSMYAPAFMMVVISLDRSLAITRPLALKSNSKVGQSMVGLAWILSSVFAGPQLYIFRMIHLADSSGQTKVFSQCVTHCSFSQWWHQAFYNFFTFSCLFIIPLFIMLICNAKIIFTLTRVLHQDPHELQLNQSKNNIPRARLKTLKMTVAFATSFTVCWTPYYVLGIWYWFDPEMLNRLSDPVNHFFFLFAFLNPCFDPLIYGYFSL
Sequence of D(2) dopamine receptor (Homo sapiens) (P14416 whole entry, looked up): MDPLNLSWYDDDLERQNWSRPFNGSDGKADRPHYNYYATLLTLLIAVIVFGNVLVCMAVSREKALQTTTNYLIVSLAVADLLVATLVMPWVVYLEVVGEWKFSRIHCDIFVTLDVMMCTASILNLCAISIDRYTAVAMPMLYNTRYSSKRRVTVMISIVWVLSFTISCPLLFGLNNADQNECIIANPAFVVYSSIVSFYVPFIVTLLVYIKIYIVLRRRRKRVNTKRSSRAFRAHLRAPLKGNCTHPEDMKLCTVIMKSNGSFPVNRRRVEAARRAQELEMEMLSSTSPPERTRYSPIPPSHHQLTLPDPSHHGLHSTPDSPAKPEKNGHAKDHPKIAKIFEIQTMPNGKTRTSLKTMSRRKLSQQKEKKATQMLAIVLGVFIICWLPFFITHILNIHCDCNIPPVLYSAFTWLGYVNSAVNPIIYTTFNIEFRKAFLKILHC

In the case of `C/C=C(\C)C#N`, the Potency entry in assay [1], in [2], in [5], in [6], in assay [7] and in [8] was “inactive” in each case. Besides, the Potency entry in assay [9], in [10], in [11], in assay [12], in [13] and in [14] was “inactive” in each case. Besides, the Potency result in [15] and in assay [16] was “inactive” in each case. Also, the outcome in assay [3] and in assay [4] was inactive.

Take `COc1cc2c(cc1OC)-c1cc3ccc(OC)c(OC)c3c[n+]1CC2`: the Potency entry in [1], in assay [2], in assay [5], in assay [17], in assay [6] and in assay [7] was “inactive” in each case. Further, the Potency result in [8], in assay [9], in assay [11], in assay [12], in [13] and in assay [18] was “inactive” throughout.

In the case of `Cc1ccc2c(c1)C(=O)c1ccccc1C2=O`, the Potency result in assay [1], in assay [2], in assay [17], in assay [6], in assay [7] and in assay [8] was “inactive” throughout. Besides, the Potency result in [9], in [10], in assay [12], in assay [13], in [15] and in assay [19] was “inactive” throughout. Also, the Potency result in assay [16] was “inactive”. The outcome in assay [3] and in [4] was inactive.

In the case of `C/C=C/C(=O)CC`, the activity change, negative = cytotoxicity was -0.853% [at 19 µM] in assay [1] and 7.07% [at 13.5 µM] in [8]. The activity change in assay [2] is 1.75% [at 11.8 µM, hits give high values]. Further, the activation is -0.292% [at 15.8 µM] in assay [3]; -15.9% [at 13.5 µM] in assay [5]; -0.406% [at 13.6 µM] in [17]; -2.81% [at 13.5 µM] in [9]; -1.41% [at 15.9 µM] in assay [11]; 0.129% [at 15.8 µM] in assay [13]. The activation in [14] was -0.284% [at 19 µM]; in assay [19] it was -9.38% [at 19 µM]. For the same compound, the values for the activity, negative = inhibition in assay [10] and in assay [12] were 10.6% [at 12.7 µM] and 37.8% [at 12.6 µM], respectively. Further, the figures for the activity change, negative = inhibition in [18], in assay [15] and in assay [16] were 1.47% [at 18.9 µM], 3.38% [at 19 µM] and 0.284% [at 18.9 µM], respectively.

On to `CO/N=C(\C(=O)O)c1csc(NC(=O)CCl)n1`, for which the Potency result in assay [1], in assay [2], in assay [5], in assay [17], in assay [6] and in [7] was “inactive” throughout. The Potency entry in assay [8], in assay [9], in assay [10], in [11], in assay [12] and in assay [13] was “inactive” throughout. Further, the Potency entry in assay [15], in assay [19] and in [16] was “inactive” in each case. Further, the outcome in assay [3] was inactive.

Turning to `CCCCCCOc1ccc(N)cc1`, the Potency result in assay [1], in assay [2], in assay [17], in [6], in assay [7] and in assay [8] was “inactive” throughout. Also, the Potency result in assay [9], in [12], in assay [13], in [14], in assay [18] and in [15] was “inactive” throughout. Further, in [16], the Potency result was “inactive”. Moreover, the result in [3] and in [4] was inactive.

For the compound `CC(=O)c1cnccn1`, the Potency entry in assay [1], in [5], in assay [17], in [6], in assay [7] and in assay [8] was “inactive” each time. The Potency entry in assay [12], in [13], in assay [14], in [18], in [19] and in [16] was “inactive” in each case. For the same compound, the outcome in [3] and in assay [4] was inactive.

As to `Cc1nc2ccccc2n1Cc1ccc(Cl)cc1`, the Potency in [1] is 1680 nM (active). The Potency result in [2], in assay [5], in [11], in [12], in assay [18] and in assay [15] was “inactive” each time. Besides, the Potency result in assay [16] is “inactive”. For the same compound, the result in assay [3] and in [4] was inactive.

Regarding `C[N+]1(C)CCCC(OC(=O)C(O)(c2ccccc2)c2ccccc2)C1` (stereo unspecified), the Potency result in assay [1], in assay [2], in assay [17], in assay [6], in assay [7] and in [8] was “inactive” throughout. In addition, the Potency entry in [9], in assay [10], in assay [11], in assay [13], in assay [14] and in assay [18] was “inactive” each time. For the same compound, the Potency result in assay [15], in assay [19] and in [16] was “inactive” each time. Further, the outcome in [3] and in [4] was inactive.
